An excerpt weighted towards active compounds, which were near 7.5% of everything screened.
SMN2 splice up: qHTS Assay for Enhancers of SMN2 Splice Variant Expression; AID 1458, 2008; 210,000 compounds, 2.8% hits; Potency, µM (highest dose often 46.1 µM), actives largely listed as activators; HEK293 SMN2-luciferase splicing reporter, luminescence, 30-36 h; note: nearly all actives have a fitted effect of over 55% in size
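HEK293 cells carry an SMN2 minigene-luciferase reporter in which exon 7 inclusion puts luciferase in frame. Cells were seeded at 2000 cells/well, attached for 10-12 hours, then exposed to compounds for 30-36 hours at 37C before ONE-Glo luminescence.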
ELG1 genotoxic: qHTS screen for small molecules that induce genotoxicity in human embryonic kidney (HEK293T) cells expressing luciferase-tagged ELG1; HEK293T ELG1-luciferase reporter, luminescence, 16 h; 330,000 compounds, 1.3% hits; AID 504466, 2011; Potency, µM (series often up to 46 µM), most hits filed as activators; note: nearly all actives have a fitted effect of over 60% in size
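ELG1-luciferase HEK293T cells, 2,000/well; compound pinned in; 16 hr, 37 °C, 5% CO2; ONE-Glo, 30 min RT; luminescence on CCD imager.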
Luc counter: Counterscreen for Luciferase (Kinase-Glo TM) Inhibition; Kinase-Glo luciferase, ATP luminescence, 8 min; 200,000 compounds, 0.28% hits; Luciferin 4-monooxygenase (Photuris pensylvanica), Q27757; Potency, µM (highest dose often 38.3 µM), actives largely listed as inhibitors; AID 1379, 2008; note: nearly all actives have a fitted effect of over 60% in size
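Compound is pinned into ATP-containing buffer (10 uM ATP, imidazole pH 7.2, 7 mM MgCl2). Kinase-Glo luciferase reagent is then added. Light output is recorded following an 8-min room-temperature incubation.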
Rab9 promoter act: qHTS Assay for Rab9 Promoter Activators | Huh7 Rab9 promoter-luciferase reporter, luminescence, 24 h | Potency, µM (titrated, usually from 9.22 µM), usual class: activators | 320,000 compounds, 2.8% hits | AID 485297, 2010; note: nearly all actives have a fitted effect of over 60% in size
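Luminescence from Amplite-detected luciferase (10 minutes, ambient) reports Rab9 promoter activation. Before that, stable Rab9-luciferase Huh7 cells (1500/well, reduced-serum OP-MEM I plus 10% FBS) were exposed to compound for 24 hours at 37C.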
NPC1 prom act: qHTS Assay for NPC1 Promoter Activators; AID 485313, 2010; 320,000 compounds, 2.4% hits; Potency, µM (top dose mostly 9.22 µM), actives largely listed as activators; Huh7 NPC1 promoter luciferase reporter, 24 h; note: nearly all actives have a fitted effect of over 60% in size
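Compounds in DMSO were transferred onto Huh7 NPC1-luciferase reporter cells pre-incubated 2 h; after 24 h at 37 °C, Amplite reagent was dispensed and luminescence recorded 10 min later.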
FLuc modulator: qHTS profiling assay for firefly luciferase inhibitor/activator using purifed enzyme and Km concentrations of substrates (counterscreen for miR-21 project) | purified FLuc, Km substrates, luminescence inhibition | AID 588342, 2011 | Luciferin 4-monooxygenase (Photinus pyralis), P08659 | 360,000 compounds, 6.9% hits | Potency, µM (highest dose often 57.5 µM), actives largely listed as inhibitors; note: nearly all actives have a fitted effect of over 55% in size
Target sequence (P08659 whole entry, looked up): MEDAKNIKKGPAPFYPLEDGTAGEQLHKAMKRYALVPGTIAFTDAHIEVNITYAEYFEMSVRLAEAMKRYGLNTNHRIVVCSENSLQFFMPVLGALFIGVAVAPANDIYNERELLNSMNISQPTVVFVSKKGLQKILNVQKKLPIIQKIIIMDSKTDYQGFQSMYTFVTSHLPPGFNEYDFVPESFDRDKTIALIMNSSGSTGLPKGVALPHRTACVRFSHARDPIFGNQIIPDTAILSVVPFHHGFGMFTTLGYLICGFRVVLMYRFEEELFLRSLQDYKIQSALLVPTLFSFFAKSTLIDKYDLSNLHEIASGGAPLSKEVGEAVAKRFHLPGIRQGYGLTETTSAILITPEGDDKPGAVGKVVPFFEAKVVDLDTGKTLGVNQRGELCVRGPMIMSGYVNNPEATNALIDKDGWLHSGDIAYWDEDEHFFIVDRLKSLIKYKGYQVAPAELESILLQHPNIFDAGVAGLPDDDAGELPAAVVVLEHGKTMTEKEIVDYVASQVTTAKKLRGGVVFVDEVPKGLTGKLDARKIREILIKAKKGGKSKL
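Purified P. pyralis luciferase (10nM final) with 10uM D-luciferin and 10uM ATP (Km levels) in 50mM Tris acetate pH 7.5, 10mM Mg acetate, 0.01% Tween-20, 0.05% BSA; qHTS 6-point titration, ~60 µM downward; luminescence read.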
A number is an active result; n = inactive; u = inconclusive; x = no result shown; ! = not confirmed by another sample; [ ] = remark or other dose. Calls come from the whole dose curve; as a rule, active = well fitted curve in the direction sought with a large enough effect; inconclusive = small, poorly fitted or top-dose-only effect, or another doubt; inactive = no such curve, though single readings can be large; an effect the other way counts as inactive or inconclusive.

SMILES	SMN2 splice up	ELG1 genotoxic	Luc counter	Rab9 promoter act	NPC1 prom act	FLuc modulator
Cc1ccc(NC(=O)C2Cc3ccccc3O/C2=N\O)cc1C (centres undefined)	x	u	x	u	n	n
COc1ccc(C2CC(c3ccc(OC)c(OC)c3)=NN2S(C)(=O)=O)cc1 (centres undefined)	x	u	x	0.5µM	1µM	8.5µM
CCOC(=O)C(=NC1CCS(=O)(=O)C1)NNc1ccccc1Cl (centres undefined)	x	n	x	n	n	17µM
Cc1ccc(NC(=O)Cc2noc3ccccc23)nc1	n	n	n	n	n	u
Cc1c(C(=O)Nc2ccc(F)cc2F)nnn1-c1ccccc1Br	x	x	x	x	x	n
CC1CCn2c(nc3cc(C(=O)NCCc4ccccc4)ccc32)C1 (centres undefined)	x	x	x	x	x	9.5µM
O=C(N/N=C/c1cc([N+](=O)[O-])ccc1O)c1cc(-c2ccccc2)nc2ccccc12	n	n	n	n	n	u
COc1ccccc1/C=C/C(=O)Nc1cccnc1Cl	x	n	x	n	u	26.9µM
Cc1ccc(C(=O)Nc2ncc(Cc3ccc(F)cc3)s2)o1	11µM	u	n	2.8µM	2.5µM	2.7µM
Cc1ccc(-c2cc(C(F)(F)F)n3nc(C(=O)Nc4ccc(Cl)c(C(F)(F)F)c4)cc3n2)cc1	n	x	x	x	x	n
COc1ccc(CCNC(=O)C(=O)N/N=C/c2cccs2)cc1OC	x	n	n	n	n	n
COc1ccccc1C(=O)NNC(=O)c1csc(N2CCOCC2)n1	x	n	x	n	n	9.5µM
NC(=O)C1CCN(Cc2ccc(OCc3ccccc3)cc2)CC1	x	u	x	u	2.5µM	15µM
CCN(CC)CCNC(=O)c1ccc(Cc2nc3ccccc3[nH]2)cc1	x	x	n	x	x	x
CCOC(=O)c1c(-c2ccc(C)cc2)csc1NC(=O)c1ccc(C(C)(C)C)cc1	n	x	x	x	x	n
O=C(Nc1cccc(-c2cnc3ccccc3n2)c1)c1ccc(Cl)cc1	n	n	n	n	n	n
Cc1ccc2[nH]c(-c3ccccc3)cc(=O)c2c1	11µM	u	n	u	u	1.7µM
COc1ccc(-c2oc3ncn4nc(-c5ccccc5Br)nc4c3c2-c2ccc(OC)cc2)cc1	n	x	x	x	x	n
COc1cc(/C=C2\C(=O)ON=C2c2ccccc2)cc(Br)c1O	x	n	x	n	n	u
Cc1ccc(/C=C2\Oc3c(ccc(O)c3CN3CCN(C)CC3)C2=O)cc1	n	n	n	n	n	u
COc1ccc(OC)c(NC(=O)CSCC(=O)O)c1	n	n	n	n	n	n
Cc1ccc(NC(=O)c2ccc(Cl)c(N3C(=O)C=CC3=O)c2)cc1	n	n	n	n	n	9.5µM
Cc1cc(C)n(Cc2ccc(NC(=O)c3nn(C)cc3[N+](=O)[O-])cc2)n1	n	n	n	n	n	n
CCOC(=O)c1cc(C)n(CC2CCC(C(=O)Nc3ccc(C(=O)OC)cc3)CC2)c1C (centres undefined)	x	x	x	x	x	n
COC(=O)c1ccccc1NC(=O)C1CCCCC1C(=O)O (centres undefined)	n	n	n	n	n	n
SMILES	SMN2 splice up	ELG1 genotoxic	Luc counter	Rab9 promoter act	NPC1 prom act	FLuc modulator
CCN(CC)S(=O)(=O)c1nnc(NC(=O)COc2ccccc2F)s1	x	x	x	x	x	11µM
COc1ccc(CCNC(=O)C2CC(c3ccc([N+](=O)[O-])cc3)=NO2)cc1 (centres undefined)	n	n	n	n	n	u
Cc1c(NC(=O)CSc2ccccc2Cl)c(=O)n(-c2ccccc2)n1C	n	n	n	n	n	n
CCOc1ccc2nc(SCc3ccccc3C#N)sc2c1	11.2µM	u	n	2.51µM	3.16µM	7.57µM
O=C(NCc1ccccc1F)c1ccc2c(c1)OCO2	n	u	n	n	n	u
CCC1CCCCN1C(=O)COc1ccc2c(c1)OCO2 (centres undefined)	x	n	x	n	n	n
CCc1ccc(CNC(=O)c2cnc3sc(N4CCCCCC4)nn3c2=O)cc1	x	x	x	x	x	n
COc1ccc2nc(Nc3nc(C)c(C(C)=O)s3)sc2c1	n	u	n	2.51µM	2.82µM	4.78µM
CCOC(=O)N1CCN(C(=O)CCCOc2ccccc2)CC1	13µM	u	n	1.8µM	2.8µM	n[2.3 µM]
COc1ccc(NC(=O)c2ccc3c(c2)C(=O)N(CC2CCCO2)C3=O)cc1O (centres undefined)	x	n	x	n	n	u
CS(=O)(=O)N1N=C(c2ccc(Br)cc2)CC1c1cccs1 (centres undefined)	n	u	n	u	u	15µM
Cc1ccc(OCCCSc2ncccn2)cc1C	20µM	u	n	u	u	15µM
Cc1cc(C(=O)CSc2nnnn2C)c(C)n1Cc1ccco1	x	u	x	2.8µM	2.8µM	13µM
O=C(NCCc1ccc(Cl)cc1)c1ccc2c(c1)OCCO2	x	2.3µM	x	0.32µM	0.4µM	1.2µM
Cc1coc2c(C)c3oc(=O)c(CCC(=O)N4CCC(C(=O)NCCCC(=O)O)(c5ccccc5)CC4)c(C)c3cc12	x	n	x	n	n	n
COc1ccc(NC(=O)Nc2ccc(C(C)C)cc2)cc1	x	n	x	u	n	u
COC(=O)CSc1ccc(-c2nc3ccc(C)cc3[nH]2)cn1	n	u	n	n	n	2.7µM
O=C(CSc1cn(CC(=O)N2CCOCC2)c2ccccc12)N1CCOCC1	x	n	x	n	n	n
O=C(NC1=NCCS1)c1ccc(Cl)cc1	x	10µM	x	2µM	1.6µM	11µM
CC(=O)Nc1ccc(S(=O)(=O)Nc2nc3cc4c(cc3nc2Cl)OCCO4)cc1	x	n	x	n	n	19µM
CCCC(=O)Nc1ccc2c(c1)nc(CCNC(=O)c1ccccc1)n2C	n	n	n	n	n	n
O=C(Nc1ccc(-c2nc3ccccc3s2)c(O)c1)C1=COCCO1	2.2µM	16µM	n	0.71µM	0.5µM	0.48µM
Cc1ccc(/C=N/NC(=O)c2ccc(C(=O)N/N=C/c3ccc(C)s3)o2)s1	n	n	n	n	n	u
Cc1ccc(NC(=O)C2CCCN(C(=O)c3ccc(Cl)cc3)C2)cc1C (centres undefined)	n	n	n	u	n	27µM
O=C1/C(=C/c2cccc([N+](=O)[O-])c2)CCc2ccccc21	n	n	n	n	n	9.53µM
C=CCNC(=S)NNC(=O)c1cc(-c2cccnc2)nc2ccccc12	x	n	x	n	n	9.5µM
Cc1cc(C(=O)CSc2nnnn2C)c(C)n1CCc1ccc(F)cc1	n	n	n	n	n	n
COC(=O)c1ccc(CSc2nnc(Nc3cccc(OC)c3)s2)o1	n	n	n	n	n	u
COc1ccc(Nc2nc3ccc(OC)cc3s2)cc1	12.6µM	u	n	2.24µM	u	10.7µM
COc1cc(/C=N/Nc2ccccc2)ccc1OC(=O)c1cccs1	u	u	n	n	n	21µM
